Assay outcomes (PubChem BioAssay)
KCNQ2 pot – potentiators of rat KCNQ2 potassium channel; O88943; CHO-K1 KCNQ2, FluxOR thallium flux fluorescence; active compounds read high; B-score at 10 µM; actives 0.54% (n = 310,000); AID 2239;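 active means fluorescence ratio B-score at least 3 SD of library B-scores, with initial fluorescence B-score within 3 of them, cut at about 5.3 in these data; same plate scores as AID 2156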;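 further: B-score of peak minus minimum over baseline fluorescence ratio after K+ and Tl+ stimulus; positive B-score means potentiation of KCNQ2 with more thallium influx and brighter signal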
KCNQ2 inh – inhibitors of rat KCNQ2 potassium channel | AID 2156 | CHO-K1 KCNQ2, FluxOR thallium flux, 20 min; active compounds read low | actives 1.1% (n = 310,000) | B-score at 10 µM | O88943;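 active means fluorescence ratio B-score at most minus 3 library SDs, with starting brightness B-score within 2 library SDs, cut at about -5.5 in these data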
Kir21 conf inh – confirmation of mouse Kir2.1 potassium channel inhibitors | shares compounds with KCNQ2 pot | Kir2.1-expressing cells, FluxOR thallium flux fluorescence; active compounds read low | Tl flux remaining, % of negative control (active compounds read low), % at 10 µM | actives 41% (n = 2,300) | AID 2032;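 active means Primary-screen hit whose thallium flux fell at least 3 control SD below untreated wells in both duplicates, with normal baseline fluorescence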
HEK293 ctr – alters thallium flux in parental HEK293 cells, Kir2.1 counter-screen. AID 2105. shares compounds with KCNQ2 pot. actives 19% (n = 2,300). FluxOR thallium flux fluorescence; 0% = unstimulated blank wells. FluxOR signal as % of negative control (100 = no effect), % at 10 µM;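 active means dye signal at least 3 control SD above or below untreated wells in both duplicates, raw fluorescence within 3, either direction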;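 further: percent is based on the flux ratio of peak minus minimum fluorescence over baseline F0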
CHO-K1 ctr – counter-screen for KCNQ2 potentiators: effect in parental CHO-K1 cells | shares compounds with KCNQ2 pot | FluxOR thallium flux fluorescence; zero = vehicle mean+3SD, 100% = vehicle-minus-blank window | activity increase over 3SD of controls, % at 10 µM | actives 43% (n = 1,200) | AID 2282;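 active means signal rise of at least 3 SD above the untreated control mean, in both duplicate wells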;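 further: counter screen of KCNQ2 potentiator hits so any rise reflects channel-independent effects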
KCNQ1 sel pot – selectivity of KCNQ2 potentiators: effect on human KCNQ1. shares compounds with KCNQ2 pot. CHO KCNQ1 stable, FluxOR thallium flux fluorescence; beyond 3SD, as % of vehicle-control signal. activation over 3SD threshold, % at 10 µM. actives 28% (n = 1,200). AID 2283;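 active means fluorescence ratio rise of at least 3 SD of vehicle wells above their mean, in both replicate wells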
Target sequence (P51787 whole entry, looked up): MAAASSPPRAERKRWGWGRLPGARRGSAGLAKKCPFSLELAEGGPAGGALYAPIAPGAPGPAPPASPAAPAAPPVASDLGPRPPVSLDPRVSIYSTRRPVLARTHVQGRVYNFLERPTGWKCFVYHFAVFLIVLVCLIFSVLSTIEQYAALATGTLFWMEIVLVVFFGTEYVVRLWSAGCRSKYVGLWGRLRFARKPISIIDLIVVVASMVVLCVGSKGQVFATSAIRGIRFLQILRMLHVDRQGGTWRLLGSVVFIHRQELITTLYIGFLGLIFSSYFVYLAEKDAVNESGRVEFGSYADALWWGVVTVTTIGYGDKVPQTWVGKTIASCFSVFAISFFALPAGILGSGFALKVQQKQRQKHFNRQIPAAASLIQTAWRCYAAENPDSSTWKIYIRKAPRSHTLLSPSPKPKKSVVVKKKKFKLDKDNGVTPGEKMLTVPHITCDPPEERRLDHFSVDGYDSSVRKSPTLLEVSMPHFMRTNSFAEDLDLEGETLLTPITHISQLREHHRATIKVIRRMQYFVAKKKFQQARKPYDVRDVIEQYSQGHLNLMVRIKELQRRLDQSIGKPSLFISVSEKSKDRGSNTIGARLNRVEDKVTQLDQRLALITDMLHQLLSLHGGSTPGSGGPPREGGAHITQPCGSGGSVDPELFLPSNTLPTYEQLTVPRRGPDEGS
KCNQ2 pot confirm – confirmation of rat KCNQ2 potassium channel potentiators. shares compounds with KCNQ2 pot. potentiation, less the hit threshold, % at 10 µM. actives 68% (n = 1,200). CHO-KCNQ2 cells, FluxOR thallium flux fluorescence;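 active means fluorescence ratio rising 3 SD or more over the vehicle control mean in both replicates, plus primary screen hit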;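 further: peak minus minimum thallium fluorescence divided by baseline after K/Tl stimulus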
Kir2-1 sel – selectivity of KCNQ2 potentiators: effect on mouse Kir2.1; AID 2345; activity over 3SD threshold, % at 10 µM; HEK293 Kir2.1, FluxOR thallium flux fluorescence; actives 2% (n = 1,200); shares compounds with KCNQ2 pot;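 active means fluorescence ratio rise of at least 3 SD above the vehicle-control mean, seen in both replicates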
KCNQ2 W236L pot – KCNQ2 potentiators acting on retigabine-insensitive rat KCNQ2 W236L mutant | current increase over 3SD of negative controls (%), active compounds read high, % at 25 µM | CHO KCNQ2-W236L, automated patch clamp current | shares compounds with KCNQ2 pot | actives 10% (n = 940) | AID 2558;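 active means current increase at least 3 SD of the untreated controls above them in both duplicate recordings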
Numbers stand for hits. The list is not random: actives were taken first. Their share in the collection is about 1.6%.

`Cc1cccc(NC(=O)C2CC2c2ccccc2)c1C` (stereo not given) gave KCNQ2 pot 18, KCNQ2 inh inactive, Kir21 conf inh inactive, HEK293 ctr inactive, CHO-K1 ctr inactive, KCNQ1 sel pot inactive, KCNQ2 pot confirm 47, Kir2-1 sel inactive and KCNQ2 W236L pot inactive.
For Cc1ccc(C(OCC(O)CN2CCCCC2CO)c2ccccc2)cc1 (stereo not given) the results were KCNQ2 pot inactive and KCNQ2 inh inactive.
`CCOC(=O)CSc1nnc(Cc2ccccc2)n1-c1cccc(Cl)c1` gave KCNQ2 inh inactive.
Screening Cc1ccc(C2c3[nH]c4ccccc4c3C[C@H]3C(=O)N(c4ccccc4C(=O)NCCCN4CCOCC4)C(=O)N23)cc1 (stereo not given in full) returned KCNQ2 inh inactive.
For O=C(CC1CCC1)Nc1cccc2c([N+](=O)[O-])cccc12 the results were KCNQ2 pot 9.6, KCNQ2 inh inactive, Kir21 conf inh inactive, HEK293 ctr inactive, CHO-K1 ctr inactive, KCNQ1 sel pot 56, KCNQ2 pot confirm 35, Kir2-1 sel inactive and KCNQ2 W236L pot inactive.
COc1ccc(S(=O)(=O)Nc2cc(Cl)ccc2OC)cc1 was read as KCNQ2 inh inactive.
Screening COc1ccc(OC)c(NC(=O)C(=S)NC2CCCCC2)c1 returned KCNQ2 pot inactive and KCNQ2 inh inactive.
Screening CCCCc1ccc(NC(=S)NCc2ccccc2OC)cc1 returned KCNQ2 inh inactive.
For CC1(C)Cc2cccc(OCC(=O)NCCOc3ccccc3)c2O1 the results were KCNQ2 inh inactive.
For CCOC(=O)c1sc2ncnc(NCC(c3cccs3)N(C)C)c2c1C (stereo not given) the results were KCNQ2 pot 7.72, KCNQ2 inh inactive, Kir21 conf inh inactive, HEK293 ctr 252.5%, CHO-K1 ctr inactive, KCNQ1 sel pot 0.2, KCNQ2 pot confirm 32.5, Kir2-1 sel inactive and KCNQ2 W236L pot inactive.
`COc1cc(NC(=O)CSc2ncnc3sc4c(c23)CCC(C)C4)c(C(=O)O)cc1OC` (stereo not given) gave KCNQ2 pot 19.2, KCNQ2 inh inactive, Kir21 conf inh inactive, HEK293 ctr 417.0%, CHO-K1 ctr inactive, KCNQ1 sel pot 35.6, KCNQ2 pot confirm 94.5, Kir2-1 sel inactive and KCNQ2 W236L pot inactive.
`COCCN1CCN(C(=O)C2CCC(=O)N(CCc3ccccc3)C2)CC1` (stereo not given) gave KCNQ2 inh inactive.
For Cn1ccnc1CN1CCCCC1C(=O)Nc1ccc(Oc2cccnc2)cc1 (stereo not given) the results were KCNQ2 inh inactive.
For Cc1cccc(NC(=S)NC(=O)c2ccc(Br)o2)c1C the results were KCNQ2 pot 8.4, KCNQ2 inh inactive, Kir21 conf inh inactive, HEK293 ctr 148%, CHO-K1 ctr 47, KCNQ1 sel pot inactive, KCNQ2 pot confirm 28, Kir2-1 sel inactive and KCNQ2 W236L pot inactive.
Screening CCn1cc(CCC(=O)NCc2ccccc2OC)c2ccccc21 returned KCNQ2 pot inactive, KCNQ2 inh inactive, Kir21 conf inh 49.5% and HEK293 ctr inactive.
Screening Cc1cc(Nc2ccc(Cl)cc2)nc(NCc2ccccc2)n1 returned KCNQ2 inh inactive.
For Nc1c(-c2ccccc2)sc2ccc3ccccc3[n+]12 the results were KCNQ2 inh inactive.
Screening O=C(Cn1ncc2c3ccccc3n(Cc3cccc(Cl)c3)c2c1=O)NCC1CCCO1 (stereo not given) returned KCNQ2 pot 8.18, KCNQ2 inh inactive, Kir21 conf inh inactive, HEK293 ctr inactive, CHO-K1 ctr 69.1, KCNQ1 sel pot inactive, KCNQ2 pot confirm 2.4, Kir2-1 sel inactive and KCNQ2 W236L pot inactive.
CC1=CC(C)(C)N2C(=O)C3(NCCc4c3[nH]c3ccccc43)c3cc(C)cc1c32 (stereo not given) was read as KCNQ2 inh inactive.
NS(=O)(=O)c1cc(C(=O)Nc2ccc3c(c2)CCC3)ccc1Cl was read as KCNQ2 pot inactive and KCNQ2 inh inactive.
`O=C(NC1CCCCC1)c1ccc(-c2cccc([N+](=O)[O-])c2)o1` gave KCNQ2 inh inactive.
For COc1ccc(NC(=S)NCCc2ccccc2)c(C)c1 the results were KCNQ2 inh inactive.
`CN(C)c1ccc(P(=O)(OCc2ccccc2)C(O)c2ccccc2)cc1` (stereo not given) gave KCNQ2 inh inactive.
Cc1ccc(NC(=O)CC2CCCC2)c(Br)c1 was read as KCNQ2 pot 16, KCNQ2 inh inactive, Kir21 conf inh inactive, HEK293 ctr inactive, CHO-K1 ctr inactive, KCNQ1 sel pot inactive, KCNQ2 pot confirm 52, Kir2-1 sel inactive and KCNQ2 W236L pot inactive.
Cc1ccc(NC(=O)CN2CCCCCC2)cc1[N+](=O)[O-] was read as KCNQ2 pot inactive and KCNQ2 inh inactive.
For O=C(NC1CCCC1)c1cc2nc(-c3ccco3)cc(C(F)(F)F)n2n1 the results were KCNQ2 inh inactive.
Screening Cc1nc(-c2ccc(Br)cc2)ccc1C(=O)O returned KCNQ2 pot inactive and KCNQ2 inh inactive.
`Nc1nn(S(=O)(=O)c2cccc3nsnc23)cc1-c1ccc(Br)cc1` gave KCNQ2 pot 8.02, KCNQ2 inh inactive, Kir21 conf inh inactive, HEK293 ctr inactive, CHO-K1 ctr inactive, KCNQ1 sel pot 8.4, KCNQ2 pot confirm inactive and Kir2-1 sel inactive.
Screening COc1ccc(CNC(=S)NC2CCCC2)cc1 returned KCNQ2 pot inactive and KCNQ2 inh inactive.
`CC(C)Cc1nc(SCC(=O)N2CCCCC2)c2c(=O)n(C)c(=O)n(C)c2n1` gave KCNQ2 pot 27, KCNQ2 inh inactive, Kir21 conf inh inactive, HEK293 ctr inactive, CHO-K1 ctr inactive, KCNQ1 sel pot inactive, KCNQ2 pot confirm 121, Kir2-1 sel inactive and KCNQ2 W236L pot inactive.
Screening Cc1ccc(CN=C(Nc2ccccc2)NC2CCCCC2)cc1 returned KCNQ2 inh inactive, Kir21 conf inh 60.0% and HEK293 ctr inactive.
`CCN1CCN(c2oc(/C=C/c3ccccc3)nc2C#N)CC1` gave KCNQ2 inh inactive.
Screening COc1ccc2nc(N3C(=O)CNC3=S)sc2c1 returned KCNQ2 pot inactive and KCNQ2 inh inactive.
